Data on five compounds can be found in PubChem BioAssay.

Active and inactive are the calls of the source.

Assay [1] can be described thus: binders of probe aFSTL3 on microarray, primary screen, stem cell growth factor project, biochemical, small-molecule microarray, fluorescence 635/667 (AID 1064).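 Further: measures binding of the biotinylated anti-FSTL3 antibody to printed compounds.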 As to conditions: higher = more signal.
Assay [2] in a line: binders from COS7 lysate, DM2A8 probe, primary screen, torsin A project, cell lysate, small-molecule microarray, fluorescence 635/667 (AID 1065). To be noted: higher = more signal, COS7 lysate expressing mutant human TOR1A.
Assay [3] in a line: binders of probe aFGF2 on microarray, primary screen, stem cell growth factor project, biochemical, small-molecule microarray, fluorescence 635/667 (AID 1067).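 Further: measures binding of biotinylated aFGF2 protein to printed compounds on slides; z-score merges feature fluorescence and signal-to-noise across triplicate slides.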 As to conditions: higher = more signal.
Assay [4] is described as follows: binders of probe aFGF10 on microarray, primary screen, stem cell growth factor project, biochemical, small-molecule microarray, fluorescence 635/667 (AID 1071).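 Further: score merges 667 nm spot intensity and signal to noise from triplicate slides.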 As to conditions: higher = more signal.
The target in assay [5] is Neurogenic locus notch homolog protein 2 (Homo sapiens) (UniProt Q04721). Description: Notch2 binders on small-molecule microarrays, primary screen, biochemical, small-molecule microarray, 635 nm fluorescence, stem cell growth factors (AID 1073). To be noted: Notch2 binding, higher = more signal.
For assay [6], the target named is Pro-neuregulin-1, membrane-bound isoform (Homo sapiens) (UniProt Q02297). Description: NRG1 binders on small-molecule microarrays, primary screen, psychiatric disease protein project, biochemical, small-molecule microarray, fluorescence 635/667 (AID 1075).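 Further: score combines 667 nm spot fluorescence with signal to noise.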 To be noted: NRG1 binding, 635 nm fluorescence, higher = more signal.
Assay [7] relates to Neuregulin-1 EGF-like domain. Description: binders of neuregulin-1 EGF-like domain, primary screen, biochemical, small-molecule microarray, 635 nm fluorescence (AID 1081).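 Further: binding of the protein to compounds printed on small-molecule microarray slides.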 To be noted: small-molecule microarray binding, higher = more signal.
Assay [8] in a line: FRG1 promoter luciferase signal modulators, primary screen, FRG1 inhibition for FSHD, cell-based, C2C12 myotubes, firefly/Renilla luciferase, luminescence (AID 1084). To be noted: higher = more signal, called active from +8 up or from −8 down.
Assay [9] can be described thus: binders of probe aFST on microarray, primary screen, stem cell growth factor project, biochemical, small-molecule microarray, fluorescence 635/667 (AID 1086).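 Further: score merges 667 nm fluorescence with signal-to-noise of each printed compound spot.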 To be noted: higher = more signal.
A short description of assay [10]: binders of probe aHhip on microarray, primary screen, stem cell growth factor project, biochemical, small-molecule microarray, fluorescence 635/667 (AID 1087).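 Further: score merges spot fluorescence at 667nm with spot signal to noise ratio.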 As to conditions: higher = more signal.
Assay [11] deals with PRMT1 (protein arginine N-methyltransferase 1). The experiment in a line: PRMT1 binders on small-molecule microarrays, primary screen, biochemical, small-molecule microarray, 635 nm fluorescence (AID 1088).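 Further: binding of Prmt1 protein to compounds spotted on small-molecule microarray slides.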 As to conditions: small-molecule microarray binding, higher = more signal.
Assay [12] is described as follows: yeast growth modulation, basal conditions, primary screen, YJM789 clinical isolate, OD600, 24 h (AID 1089).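 Further: growth of clinical yeast isolate S. cerevisiae YJM 789 seeded 1000 cells per well; test concentration not given here.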 As to conditions: S. cerevisiae YJM789 growth, higher = more signal, called active from +8 up or from −8 down.
Assay [13] can be described thus: fission yeast growth modulation, primary screen, strain 972, OD600, 24 h, no modulator (AID 1090).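 Further: basal condition with compound alone and no growth modifier present; test concentration not given here.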 To be noted: S. pombe 972 growth, higher = more signal, called active from +8 up or from −8 down.
A short description of assay [14]: S. cerevisiae growth modulation with rapamycin, primary screen, strain BY4716, OD600, 96 h (AID 1091). Further: test concentration not given here. To be noted: higher = more signal, called active from +8 up or from −8 down.
Assay [15] addresses Torsin-1A-interacting protein 2 (Homo sapiens) (UniProt Q8NFQ8). The experiment in a line: LULL1 binders on small-molecule microarray, primary screen, cell lysate, human LULL1 lysate, 635/667 nm fluorescence (AID 1092).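 Further: probe is lysate of COS7 cells overexpressing human LULL1; score merges per-feature 667 nm fluorescence with signal-to-noise.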 To be noted: hLULL1 lysate binding, 635 nm fluorescence, higher = more signal.
The nature of assay [16]: E. coli growth modulation, two-sided OD650, primary screen, E. coli filamentation project, strain DRC41, 24 h (AID 1093).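 Further: MC1000 strain lacking acrAB efflux and sulA so SOS filamentation is blocked; test concentration not given here.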 To be noted: OD650, 24 h, higher = more signal, called active from +8 up or from −8 down.
The nature of assay [17]: small-molecule microarray binders of probe aLefty2, primary screen, biochemical, biotinylated probe, 635/667 nm fluorescence (AID 1094).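 Further: score merges spot fluorescence near 667 nm with spot signal-to-noise ratio.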 As to conditions: higher = more signal.
Assay [18] relates to Noggin (protein binding on small-molecule microarray). The experiment in a line: Noggin binders on small-molecule microarray, primary screen, biochemical, 635/667 nm fluorescence (AID 1095).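 Further: score merges 667 nm feature fluorescence with signal to noise over triplicate slides.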 As to conditions: 635 nm fluorescence, higher = more signal.
Assay [19] has as its target Neurogenic locus notch homolog protein 3 (Homo sapiens) (UniProt Q9UM47). The experiment in a line: NOTCH3 binders on small-molecule microarray, primary screen, biochemical, 635/667 nm fluorescence (AID 1096). To be noted: NOTCH3 binding, 635 nm fluorescence, higher = more signal.
Assay [20] can be described thus: small-molecule microarray binders of probe aEGFR, primary screen, biochemical, biotinylated probe, 635/667 nm fluorescence (AID 1097).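 Further: probe is a biotinylated anti-EGFR antibody binding compounds printed on slides; score combines fluorescence near 667 nm and signal to noise of each spot.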 To be noted: higher = more signal.

Sequence of Torsin-1A-interacting protein 2 (Homo sapiens) (Q8NFQ8 whole entry, looked up): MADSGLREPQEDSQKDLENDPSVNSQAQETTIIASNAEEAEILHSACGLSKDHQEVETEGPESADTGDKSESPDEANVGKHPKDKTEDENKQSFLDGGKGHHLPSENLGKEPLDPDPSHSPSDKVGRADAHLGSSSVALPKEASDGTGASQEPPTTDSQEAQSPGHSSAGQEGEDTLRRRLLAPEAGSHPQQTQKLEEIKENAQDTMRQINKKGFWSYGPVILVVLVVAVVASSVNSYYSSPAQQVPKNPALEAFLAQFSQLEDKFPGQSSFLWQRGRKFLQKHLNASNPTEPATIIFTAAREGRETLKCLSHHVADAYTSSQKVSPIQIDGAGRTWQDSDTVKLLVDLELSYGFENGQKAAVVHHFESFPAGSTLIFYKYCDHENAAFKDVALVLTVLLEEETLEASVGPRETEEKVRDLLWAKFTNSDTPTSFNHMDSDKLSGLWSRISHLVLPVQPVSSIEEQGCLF
Sequence of Neurogenic locus notch homolog protein 2 (Homo sapiens) (Q04721 whole entry, looked up, canonical isoform): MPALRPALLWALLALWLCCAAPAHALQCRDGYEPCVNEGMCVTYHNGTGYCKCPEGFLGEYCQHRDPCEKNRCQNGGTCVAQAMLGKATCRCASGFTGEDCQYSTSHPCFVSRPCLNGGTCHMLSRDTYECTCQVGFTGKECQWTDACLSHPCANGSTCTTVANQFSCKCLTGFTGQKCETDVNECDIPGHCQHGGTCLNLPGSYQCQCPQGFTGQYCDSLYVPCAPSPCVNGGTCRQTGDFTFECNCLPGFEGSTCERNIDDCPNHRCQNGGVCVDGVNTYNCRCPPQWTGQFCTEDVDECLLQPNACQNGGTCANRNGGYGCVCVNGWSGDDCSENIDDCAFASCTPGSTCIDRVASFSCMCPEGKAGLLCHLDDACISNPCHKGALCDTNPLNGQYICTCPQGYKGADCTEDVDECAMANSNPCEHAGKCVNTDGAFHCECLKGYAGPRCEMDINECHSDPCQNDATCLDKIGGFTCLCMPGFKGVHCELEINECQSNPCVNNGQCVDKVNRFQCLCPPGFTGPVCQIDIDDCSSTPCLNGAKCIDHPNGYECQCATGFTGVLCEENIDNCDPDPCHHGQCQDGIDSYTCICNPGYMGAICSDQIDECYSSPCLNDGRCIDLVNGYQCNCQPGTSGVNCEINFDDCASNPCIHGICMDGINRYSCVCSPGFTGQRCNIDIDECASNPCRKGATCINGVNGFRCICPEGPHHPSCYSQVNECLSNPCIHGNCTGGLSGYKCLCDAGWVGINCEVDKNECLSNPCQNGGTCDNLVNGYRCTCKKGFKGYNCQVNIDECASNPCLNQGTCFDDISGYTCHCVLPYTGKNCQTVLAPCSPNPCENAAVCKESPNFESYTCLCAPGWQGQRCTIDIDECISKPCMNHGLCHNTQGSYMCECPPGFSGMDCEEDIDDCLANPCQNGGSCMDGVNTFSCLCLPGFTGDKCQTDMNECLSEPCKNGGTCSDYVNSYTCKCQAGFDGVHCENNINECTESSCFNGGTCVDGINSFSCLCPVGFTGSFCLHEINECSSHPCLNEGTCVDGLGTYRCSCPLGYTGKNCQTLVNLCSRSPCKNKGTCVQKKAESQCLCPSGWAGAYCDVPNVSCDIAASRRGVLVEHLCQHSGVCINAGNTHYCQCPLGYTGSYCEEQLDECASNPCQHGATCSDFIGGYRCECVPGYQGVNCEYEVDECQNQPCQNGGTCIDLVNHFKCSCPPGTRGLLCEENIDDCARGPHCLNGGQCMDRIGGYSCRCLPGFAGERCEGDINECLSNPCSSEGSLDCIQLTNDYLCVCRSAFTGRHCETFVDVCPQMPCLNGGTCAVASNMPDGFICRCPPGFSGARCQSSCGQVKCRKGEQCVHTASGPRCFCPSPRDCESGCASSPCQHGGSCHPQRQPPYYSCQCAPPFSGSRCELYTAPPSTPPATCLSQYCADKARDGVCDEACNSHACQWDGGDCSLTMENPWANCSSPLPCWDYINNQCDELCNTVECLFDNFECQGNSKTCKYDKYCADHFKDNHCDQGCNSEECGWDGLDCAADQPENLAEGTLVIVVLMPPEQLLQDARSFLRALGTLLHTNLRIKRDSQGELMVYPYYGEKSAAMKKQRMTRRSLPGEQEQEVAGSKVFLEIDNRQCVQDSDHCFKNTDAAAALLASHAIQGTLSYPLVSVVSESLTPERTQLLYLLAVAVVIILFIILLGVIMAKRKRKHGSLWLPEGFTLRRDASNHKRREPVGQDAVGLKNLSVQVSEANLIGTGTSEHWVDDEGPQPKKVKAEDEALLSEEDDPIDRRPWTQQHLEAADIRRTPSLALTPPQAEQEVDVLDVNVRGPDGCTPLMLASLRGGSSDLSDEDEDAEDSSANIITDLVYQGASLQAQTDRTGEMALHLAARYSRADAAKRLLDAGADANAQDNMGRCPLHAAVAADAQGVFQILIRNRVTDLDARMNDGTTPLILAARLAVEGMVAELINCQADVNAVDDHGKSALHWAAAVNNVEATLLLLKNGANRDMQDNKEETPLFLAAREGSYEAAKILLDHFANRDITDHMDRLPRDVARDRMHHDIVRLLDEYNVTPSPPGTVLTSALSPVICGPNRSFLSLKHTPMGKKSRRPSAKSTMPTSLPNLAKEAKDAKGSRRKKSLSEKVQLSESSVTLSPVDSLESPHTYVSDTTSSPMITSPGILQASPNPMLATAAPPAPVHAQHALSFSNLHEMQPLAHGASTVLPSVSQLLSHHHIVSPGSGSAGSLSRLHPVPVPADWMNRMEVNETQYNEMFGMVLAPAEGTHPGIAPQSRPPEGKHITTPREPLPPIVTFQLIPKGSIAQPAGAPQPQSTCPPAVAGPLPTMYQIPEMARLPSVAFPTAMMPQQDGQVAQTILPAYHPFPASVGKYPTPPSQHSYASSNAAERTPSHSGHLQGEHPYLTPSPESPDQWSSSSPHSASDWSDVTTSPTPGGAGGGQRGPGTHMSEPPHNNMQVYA
Sequence of Pro-neuregulin-1, membrane-bound isoform (Homo sapiens) (Q02297 whole entry, looked up, the tested form may be a part, canonical isoform): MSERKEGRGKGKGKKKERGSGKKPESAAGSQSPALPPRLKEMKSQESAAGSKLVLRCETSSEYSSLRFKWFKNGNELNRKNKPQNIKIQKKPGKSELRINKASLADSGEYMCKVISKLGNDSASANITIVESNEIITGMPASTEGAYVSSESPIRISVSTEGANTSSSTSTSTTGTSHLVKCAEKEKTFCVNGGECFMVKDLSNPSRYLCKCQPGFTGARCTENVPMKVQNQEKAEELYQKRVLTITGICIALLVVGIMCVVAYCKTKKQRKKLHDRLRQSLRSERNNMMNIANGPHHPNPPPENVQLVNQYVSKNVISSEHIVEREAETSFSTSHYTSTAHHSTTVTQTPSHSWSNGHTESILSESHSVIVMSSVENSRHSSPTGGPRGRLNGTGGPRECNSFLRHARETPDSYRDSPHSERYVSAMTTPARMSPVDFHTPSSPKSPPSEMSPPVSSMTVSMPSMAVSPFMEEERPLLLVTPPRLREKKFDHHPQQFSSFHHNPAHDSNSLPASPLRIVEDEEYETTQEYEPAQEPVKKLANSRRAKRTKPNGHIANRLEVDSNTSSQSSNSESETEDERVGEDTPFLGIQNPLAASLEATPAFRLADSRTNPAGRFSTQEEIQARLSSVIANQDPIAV

As to `C=C(CCCC)/C(=C/C[C@@H](OC(C)=O)c1ccc(OCCO)cc1)c1cnc2ccccc2c1`, the composite z-score in assay [1] is 0.0374; in [2] it was 0.372; in [3], -0.0598; in assay [4], 0.242; in assay [5], 0.913; in assay [6], 0.952. In addition, the composite z-score in assay [7] was 1.01; in [9], -0.156; in [10], -0.0618; in [11], 1.56; in assay [15], 2.01; in assay [17], -0.132. The results for the composite z-score in [18], in assay [19] and in assay [20] were 0.542, 0.857 and 0.0507, respectively. Also, the z-score in assay [8] is -1.51 (inactive); in assay [12], 0.273 (inactive); in assay [13], -1.44 (inactive); in assay [14] it was -0.245 (inactive); in [16] it was 0.796 (inactive).

Consider `CCC[C@@H]1C[C@@]1(CCC)[C@@H](NC(=O)c1ccccc1)c1cccc(Cl)c1`, for which the composite z-score in assay [1] came to 1.63; in assay [2], 0.249; in assay [3], 0.783; in assay [4], 0.948; in assay [5] it was 1.47; in [6], 0.753. Besides, the composite z-score is 1.09 in [7]; 2.29 in assay [9]; 0.53 in assay [10]; 0.596 in [11]; 3.23 in assay [15]; 0.497 in assay [17]. The results for the composite z-score in assay [18], in assay [19] and in assay [20] were 0.149, 1.15 and 0.913, respectively. In addition, the z-score in [8] is 0.379 (inactive); in [12] it was 1.47 (inactive); in [13], 1.52 (inactive); in assay [14], 2.12 (inactive); in assay [16], -0.452 (inactive).

On to `Cc1ccc(N2C(=O)c3ccccc3[C@@H](C(=O)NC3CC3)[C@@H]2c2ccc(CO)cc2)nc1`, for which the composite z-score in assay [1] is 1.17; in assay [2], -0.78; in assay [3] it was -0.149; in assay [4] it was -1.26; in assay [5] it was -1.63; in [6] it was -1.14. In addition, the composite z-score in [7] was 0.058; in [9], -0.479; in [10], -0.134; in [11], -1.57; in assay [15], 2.35; in assay [17], 0.297. Moreover, the composite z-score is -0.912 in assay [18], -1.44 in assay [19] and -0.281 in assay [20]. In addition, the z-score was 0.554 (inactive) in assay [8]; -1.31 (inactive) in assay [12]; -0.916 (inactive) in assay [13]; -0.486 (inactive) in assay [14]; 0.387 (inactive) in [16].

Consider `CC#CC(=O)Oc1ccccc1C=CC(=O)OCC`, for which the composite z-score in assay [1] is -0.156; in assay [2], -0.0011; in [3] it was -0.0268; in assay [4], 0.238; in [5] it was 0.53; in [6], 0.133. For the same compound, the composite z-score is 0.448 in [7]; 0.163 in assay [9]; -0.125 in assay [10]; 0.779 in assay [11]; 1.33 in assay [15]; -0.0549 in assay [17]. Also, the composite z-score in assay [18] is 0.664; in [19], 0.225; in assay [20] it was -0.0531. For the same compound, the z-score was 0.809 (inactive) in assay [8]; -2.32 (inactive) in assay [12]; -15.4 (active) in assay [13]; -2.16 (inactive) in assay [14]; 0.316 (inactive) in [16].

Consider `CCCCC(CC)C(O)C1C=CC2C(=O)N(Cc3ccccc3)C(=O)C2N1n1cnnc1` (stereo not given), for which the composite z-score in assay [1] is 0.168; in assay [2], -0.367; in assay [3] it was -0.0305; in assay [4], 0.175; in assay [5] it was 0.0048; in assay [6] it was -0.343. For the same compound, the composite z-score in assay [7] is 1.1; in [9], 0.246; in [10] it was -0.199; in assay [11] it was 0.249; in assay [15], 0.77; in assay [17] it was -0.0238. The results for the composite z-score in [18], in assay [19] and in assay [20] were -0.0141, -0.22 and -0.0253, respectively. The z-score in assay [8] is -0.302 (inactive); in assay [12] it was -0.279 (inactive); in assay [13], -0.359 (inactive); in assay [14] it was -0.435 (inactive); in [16], -1.05 (inactive).
